Screening results as filed in PubChem BioAssay.
HT1080 IDH1KD tx: HT-1080 IDH1 knockdown cell toxicity (counter line). Potency, µM (series often up to 46.1 µM), inactives show top-dose activity, negative = toxicity, actives largely listed as cytotoxic. hit rate 2% among 360,000. HT-1080 IDH1 knockdown viability, ATP luminescence, 48 h;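 also: 0% = DMSO wells and -100% = cell-free medium wells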
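Knockdown cells (IDH1KD HT-1080) received compounds 2 h after plating at 750 cells/well and were kept 48 h at 37 °C in 5% FBS RPMI. A CellTiter-Glo luminescence read gave % activity for curve fitting.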
HT1080NT lethal: kills 2HG-producing HT-1080-NT fibrosarcoma cells; HT-1080-NT fibrosarcoma viability, CellTiter-Glo ATP luminescence, 48 h; Potency, µM (series often up to 46.1 µM), inactives show top-dose activity, negative = less viability, actives largely listed as cytotoxic; hit rate 1.6% among 360,000;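 also: NT is the 2HG producing partner of a matched IDH1 knockdown line; 0% = DMSO-treated cells and -100% = media-only wells without cells; nearly all actives have a fitted effect of over 55% in size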
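Read-out is CellTiter-Glo luminescence after 10 minutes at room temperature, following 48 hours' compound treatment of HT-1080-NT cells (750 cells/well, RPMI, 5% FBS, 37 degrees C).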
DT40 TDP1 CPT: growth inhibition of DT40 Tdp1-/-;hTDP1 cells with camptothecin (screen for TDP1 inhibitors). hit rate 12% among 420,000. chicken DT40 Tdp1-/-;hTDP1 cells + 20 nM CPT, ATP luminescence, 48 h. AID 686979. Potency, µM (highest dose often 46.2 µM), inactives show top-dose activity change, negative = growth inhibition, most hits filed as inhibitors; also: nearly all actives have a fitted effect of over 55% in size
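Chicken DT40 Tdp1-/- cells complemented with human TDP1, 400 cells/well, exposed to compounds plus 20 nM camptothecin for at least 48 h at 37 C; viability read as ATP content by CellTiter-Glo luminescence.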
KB-3-1 cytotox: kills parental KB-3-1 adenocarcinoma cells; hit rate 1.4% among 400,000; AID 1347075; KB-3-1 viability, CellTiter-Glo ATP luminescence, 72 h; Potency, µM (series often up to 46.1 µM), hits mostly cytotoxic; also: nearly all actives have a fitted effect of over 60% in size
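Luminescent ATP read-out (CellTiter-Glo) measures survival of drug-naive KB-3-1 cells after 72 h compound exposure at 37 °C. Titration series was screened from lowest to highest concentration, with DMSO vehicle plates as background controls.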
DT40 TDP1 no CPT: qHTS for Inhibitors of human tyrosyl-DNA phosphodiesterase 1 (TDP1): qHTS in cells in absence of CPT; Potency, µM (doses to about 46.2 µM), for inactives: top-dose activity change, negative = growth inhibition, most hits filed as inhibitors; DT40 Tdp1-/- hTDP1 cells, no CPT, ATP luminescence, 48 h; hit rate 15% among 420,000; AID 686978, 2013; also: nearly all actives have a fitted effect of over 55% in size
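Camptothecin absent (DMSO only). Human TDP1-complemented DT40 knockout cells, 400 cells/well, 37 °C for minimum 48 hr; ATP measured via CellTiter-Glo, 30 min dark incubation, luminescence.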
KB-V1 MDR tox: kills drug-selected multidrug resistant KB-V1 cells; KB-V1 MDR cells viability, CellTiter-Glo, 72 h; Potency, µM (doses to about 46.1 µM), hits mostly cytotoxic; hit rate 3.4% among 400,000; also: nearly all actives have a fitted effect of over 60% in size
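KB-V1 cells (P-gp-expressing MDR subline of KB-3-1) in phenol-red-free DMEM with 10% FBS were exposed to library compounds over a concentration series for 72 h at 37 degrees C. Viability read by CellTiter-Glo luminescence; concentration-effect curves fitted after normalization.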
Active calls of the source: *; i = inactive; ? = inconclusive; . = no result given; ! = not confirmed by another sample; [ ] = remark or other dose. Compounds with a hit are over-represented: about 19% of the library has one in this group of screens. Calls follow the shape of the dose curve; as a rule, active = well fitted curve in the direction sought with a large enough effect; inconclusive = small, poorly fitted or top-dose-only effect, or another doubt; inactive = no such curve, though single readings can be large; an effect the other way counts as inactive or inconclusive. Unless noted, % is scaled to controls: 0 for no effect and ±100 for the full control effect; potency is read from the fitted curve at half-maximal effect.

SMILES | HT1080 IDH1KD tx | HT1080NT lethal | DT40 TDP1 CPT | KB-3-1 cytotox | DT40 TDP1 no CPT | KB-V1 MDR tox
Cc1ccc(C2(C)NC(=O)N(CC(=O)N(Cc3ccccc3)C(C)(C)C)C2=O)cc1 (configuration not stated) | -20% | -4% | ? | i | ? | i
COc1ccc(C(CNC(=O)c2oc3c(Cl)cccc3c2C)N2CCCC2)cc1 (configuration not stated) | -1% | -4% | 16µM* | i | 23µM* | i
CCCCCCSc1cc(-c2nc3cc(C)ccn3c2NCCCC)ccc1OC | 23µM* | 26µM* | 13µM* | i | 16µM* | 21µM*!
Cc1ccccc1NC(=O)c1sc2nc3c(cc2c1N)CN(Cc1ccccc1)CC3 | . | . | ? | i | 18µM* | i
CCOc1ccccc1NC(=O)c1csc(C)c1C | 26% | 29% | -21% | i | -14% | i
CCCCN1C(=S)NC[C@@H]1Cc1cccc2ccccc12 | 0% | 4% | ? | i | ? | i
Cc1cc(C)nc(SCC(=O)c2c(N)n(C)c(=O)n(C)c2=O)n1 | -4% | -2% | -18% | i | -22% | i
CCOC(=O)C1CCN(C(=O)C2CCN(S(=O)(=O)c3c(C)noc3/C=C/c3ccc(C)cc3)CC2)CC1 | . | . | ? | ? | 5.2µM* | i
CCCS(=O)(=O)NC(=O)C1(C)CCCN(C(=O)c2nc3ccccc3s2)C1 (configuration not stated) | 5% | -5% | 5% | i | -11% | i
COC(=O)C1=C(CS(=O)(=O)c2cc(Cl)ccc2OC)NC(=O)NC1c1ccccc1 (configuration not stated) | . | . | -25% | i | ? | i
C[C@@]12C(=O)N(c3ccccc3)C(=O)N1[C@@H]1c3ccccc3OC[C@@H]1[C@H]2c1ccccc1 | -19% | -14% | 16µM* | ? | ? | ?
CCCN(CCC)C(=O)Cn1c(=O)n(-c2ccc(C)cc2)c(=O)c2ccc(C(=O)NCc3ccccc3Cl)cc21 | . | . | ? | i | ? | i
COc1cc(Cl)c(C)cc1NC(=O)Cc1ccc(OC)c(OC)c1 | -12% | -19% | -28% | i | 15µM* | ?
CCCCNC(=O)C(CC)(ONc1ccccc1C(F)(F)F)c1ccccc1OC (configuration not stated) | 3% | -2% | ? | i | 16µM* | i
O=C(NN=Cc1cccc(O)c1O)c1ccccc1 | ? | ? | 2.6µM* | i | 4.6µM* | i
CC1CC2C3CCC4=CC(=O)C=C[C@@]4(C)[C@]3(F)C(O)C[C@]2(C)[C@]1(O)C(=O)CO (some centres not stated) | . | . | ? | . | -27% | .
CCOC(=O)COc1nc2c(c(-c3ccco3)c1C#N)CCc1ccccc1-2 | 4% | -1% | 15% | i | -18% | i
COc1cccc(C(=O)NC2CC3CCCC(C2)N3CC(=O)Nc2ccccc2C(F)(F)F)c1 (configuration not stated) | ? | ? | ? | ? | 16µM* | i
O=C(c1c(Cl)cccc1Cl)N1CCN(c2ccccn2)CC1 | -7% | 3% | -22% | i | -18% | i
Cc1ccc2cc(C#N)c(SCc3nnc(-c4ccccc4[N+](=O)[O-])o3)nc2c1 | 20% | 19% | ? | 9.2µM* | 21µM* | 13µM*
O=C1c2cccc3c(Cl)ccc(c23)C(=O)N1O | -16% | 7.9µM* | ? | i | 5.8µM* | i
COc1ccc(N2C(=O)[C@@H]3C[C@H]2CN3Cc2ccc3nccnc3c2)cc1Cl | . | . | 11%[9.04 µM] | . | ? | .
COc1ccc(-c2cc(C(F)(F)F)n3nc(C(=O)N4CCCCC4)cc3n2)cc1 | -1% | -3% | 16µM* | i | 23µM* | ?
COc1cccc(Cn2c(=O)c(CCc3ccccc3)nc3cnc(N4CCOCC4)nc32)c1 | . | . | -23% | . | -15% | .
COc1ccccc1CN1CC(C(=O)NCCc2ncccc2C)CCC1=O (configuration not stated) | 5% | 2% | -3% | i | 5% | ?
SMILES | HT1080 IDH1KD tx | HT1080NT lethal | DT40 TDP1 CPT | KB-3-1 cytotox | DT40 TDP1 no CPT | KB-V1 MDR tox
CC(C)c1nnc(NC(=O)CCc2ccccc2)s1 | -4% | -1% | 3% | i | 10% | i
Cc1sc2nc(CSCC(=O)N(CCC#N)c3ccccc3)[nH]c(=O)c2c1C | -3% | 5% | 18µM* | i | ? | i
Cc1ccc2cc(NC(=O)c3ccccc3C)ccc2n1 | 6% | 17% | -16% | i | 1% | i
Cc1csc(-c2cc(C(=O)NCc3ccc(F)cc3)n[nH]2)c1 | 0% | -4% | ? | i | ? | i
CN(Cc1ccc(F)cc1)C(=O)C(c1ccccc1)c1ccccc1 | -5% | 0% | -27% | i | ? | i
COc1cc(Nc2ncc3c(n2)CCN(Cc2cccc(C)c2)C3)cc(OC)c1 | . | . | 3.7µM* | ? | 3.3µM* | ?
COc1ccccc1NC(=O)Cn1c(SCC(=O)Nc2ccc(F)cc2)nc2ccccc21 | . | . | ? | i | ? | i
COc1ccccc1CNC(=O)Nc1nnc([C@H]2C[C@H](O)[C@@H](CO)O2)s1 | 2% | 2% | -5% | i | -8% | i
CCOC(=O)c1c(NC(=O)CSc2nnc(-c3ccco3)o2)sc(C(C)=O)c1C | -2% | -7% | ? | i | 13µM* | i
COc1cc(F)ccc1-c1csc(C(C)(O)c2ccc(F)c(F)c2)n1 (configuration not stated) | ? | -26% | ? | i | 18µM* | i
Cc1cc(C)nc(-n2ncc3c2CC(c2ccccc2)CC3=O)n1 (configuration not stated) | 0% | -21% | -16% | i | ? | i
CCOC(=O)C1(CCc2ccccc2)CCN(C(=O)C2CCOCC2)CC1 | 14% | -18% | -15% | i | ? | ?
C#CCOCCOCCOCCNc1nc(N2CCN(C(=O)CCCCCCCCCCNC(=O)Cn3cc(CCCCCN)nn3)CC2)nc(N2CCN(C(=O)CCCCCCCCCCNC(=O)Cn3cc(C[C@@H](C)O)nn3)CC2)n1 | ? | ? | ? | i | ? | i
CCC(C)[C@@H](N)C(=O)N/N=C/c1ccc2ncccc2c1 (some centres not stated) | 9% | 5% | 4% | i | 13µM* | i
CCOC(=O)c1cc(-c2ccccc2)n(CC(=O)Nc2ccc(OC)c(OC)c2)c1C | -2% | -2% | ? | i | ? | i
